From PubChem BioAssay AID1159580 (chemical genetic matrix, 2015)
Values joined by “and” are separate entries in the source; they are usually repeats but may differ in a detail not shown here. Identical values can stand only once. Out of some 5,500 compounds screened, about 2,000 (36%) were called active. About 18% were inconclusive and are not listed. Cut-off read from the data, not from the text of the source: active = normalized growth mostly below about 0.91 (no sharp cut-off); inconclusive = no clear call, values can overlap the other calls; inactive = mostly above about 0.92. The list shows a part of the results.

Assay: chemical genetic growth profiling, strain panel (AID 1159580);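 note: tested at 20 µM; growth read once vehicle control cultures reached saturation at 30 °C; 1 = growth at the plate median or of vehicle wells; lower values mean less growth of the strain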
Details: S. cerevisiae deletion strains, growth OD

Measured: normalized growth

O=c1[nH]cnc2c1ncn2C1O[C@H](CO)[C@@H](O)[C@H]1O (stereo partly drawn)
inactive: locus YAL013W, strain DEP1, hits give low values 1.01 | locus YAL021C, strain ccr4, hits give low values 0.989 | locus YAL026C, strain drs2, hits give low values 1 | locus YAL030W, strain snc1, hits give low values 0.989 | locus YBL061C, strain skt5, hits give low values 0.995 | locus YBR009C, strain hhf1, hits give low values 1.02 | locus YBR021W, strain FUR4, hits give low values 1 | locus YBR023C, strain chs3, hits give low values 0.998 | locus YBR171W, strain sec66, hits give low values 0.978 | locus YBR229C, strain ROT2, hits give low values 1 | locus YBR231C, strain swc5, hits give low values 0.974 | locus YBR279W, strain paf1, hits give low values 0.986 | locus YCL011C, strain gbp2, hits give low values 1 | locus YCL016C, strain dcc1, hits give low values 1 | locus YCL029C, strain bik1, hits give low values 1.03 | locus YCL069W, strain vba3, hits give low values 0.995 | locus YCR088W, strain abp1, hits give low values 0.981 | locus YDL005C, strain med2, hits give low values 0.987 | locus YDL035C, strain GPR1, hits give low values 1.01 | locus YDL040C, strain nat1, hits give low values 0.986 | locus YDL074C, strain BRE1, hits give low values 1.01 | locus YDL101C, strain DUN1, hits give low values 1.01 | locus YDL134C, strain PPH21, hits give low values 1 | locus YDL185W, strain tfp1, hits give low values 1.04 | locus YDL192W, strain arf1, hits give low values 1.05 | locus YDR001C, strain nth1, hits give low values 0.986 | locus YDR069C, strain doa4, hits give low values 0.975 | locus YDR101C, strain arx1, hits give low values 1.05 | locus YDR137W, strain rgp1, hits give low values 1.01 | locus YDR159W, strain sac3, hits give low values 0.968 | locus YDR162C, strain NBP2, hits give low values 1.01 | locus YDR195W, strain ref2 0.958 | locus YDR297W, strain sur2, hits give low values 0.993 | locus YDR318W, strain mcm21, hits give low values 1.01 | locus YDR334W, strain swr1, hits give low values 0.974 | locus YDR335W, strain msn5, hits give low values 0.997 | locus YDR388W, hits give low values 1.03 | locus YDR392W, strain spt3, hits give low values 0.907 | locus YDR502C, strain sam2, hits give low values 1.02 | locus YEL003W, strain gim4, hits give low values 0.991 | locus YEL037C, strain rad23, hits give low values 0.987 | locus YEL061C, strain CIN8 (second series), hits give low values 0.989 | locus YEL061C, strain CIN8, hits give low values 1 | locus YER015W, strain faa2, hits give low values 0.982 | locus YER016W, strain bim1, hits give low values 0.989 | locus YER110C, hits give low values 1.03 | locus YER111C, strain swi4, hits give low values 0.996 | locus YER155C, strain BEM2 (second series), hits give low values 0.939 | locus YER155C, strain BEM2, hits give low values 1.01 | locus YER167W, strain BCK2, hits give low values 1 | locus YFR010W, strain ubp6, hits give low values 0.983 | locus YGL078C, strain dbp3, hits give low values 1.02 | locus YGL086W, strain mad1, hits give low values 1.01 | locus YGL167C, strain pmr1, hits give low values 0.978 | locus YGL173C, strain kem1, hits give low values 0.988 | locus YGL227W, strain vid30, hits give low values 0.98 | locus YGL240W, strain doc1, hits give low values 1 | locus YGL248W, strain PDE1, hits give low values 1.01 | locus YGL253W, strain hxk2, hits give low values 0.988 | locus YGR135W, strain pre9, hits give low values 0.998 | locus YGR252W, strain gcn5, hits give low values 0.981 | locus YHR013C, strain ard1, hits give low values 0.969 | locus YHR027C, strain rpn1, hits give low values 0.997 | locus YHR030C, strain SLT2, hits give low values 1 and 0.966 | locus YHR079C, strain IRE1 (second series), hits give low values 1.03 | locus YHR079C, strain IRE1, hits give low values 0.978 | locus YHR094C, strain hxt1, hits give low values 1.02 | locus YHR129C, strain ARP1, hits give low values 1 | locus YHR142W, strain chs7, hits give low values 1.02 | locus YHR200W, strain rpn10, hits give low values 1.03 | locus YIL066C, strain RNR3, hits give low values 1.01 | locus YIL073C, strain SPO22, hits give low values 1.12 | locus YIL125W, strain kgd1, hits give low values 1.02 | locus YIR030C, strain dcg1, hits give low values 1.04 | locus YJL092W, strain hpr5, hits give low values 0.998 | locus YJL095W, strain BCK1 (second series), hits give low values 0.987 | locus YJL095W, strain BCK1, hits give low values 1.02 and 0.981 | locus YJL115W, strain asf1, hits give low values 0.987 | locus YJL129C, strain trk1, hits give low values 0.994 | locus YJL134W, strain LCB3, hits give low values 1 | locus YJL154C, strain vps35, hits give low values 0.982 | locus YJL164C, strain tpk1, hits give low values 1.02 | locus YJL166W, strain qcr8, hits give low values 1.01 | locus YJL168C, strain set2, hits give low values 1.01 | locus YJL187C, strain SWE1 (second series), hits give low values 1 | locus YJL187C, strain SWE1, hits give low values 0.991 | locus YJR043C, strain POL32, hits give low values 1.01 | locus YJR066W, strain TOR1, hits give low values 0.925
